Screening data: PubChem, National Center for Advancing Translational Sciences (NCATS)
TGFb inhibitor = inhibitors of TGF-b signaling; HepG2 CAGA-GFP TGF-b/SMAD3 reporter, GFP fluorescence, 18 h; TGF-beta stimulated, 500 pg/mL final; Potency, µM (titrated, usually from 46.1 µM), for inactives: at the top dose activity, negative = inhibition, most hits filed as inhibitors; hit rate 1.2% among 410,000; further: potency means the concentration at half of the fitted maximal effect; on the % scale 0 is the no-effect control and ±100 the full control effect; nearly all actives have a fitted effect of over 65% in size
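TGF-beta reporter screen: HEPG2 CAGA-GFP, 1% FBS, 500 pg/mL TGF-beta final, 18 h; per-cell GFP summed per well; curves fitted and categorized by class.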
HepG2 viability = kills HepG2 cells in TGF-b inhibitor counter-screen. Potency, µM (highest dose often 46.1 µM), for the others: at the highest dose activity change, negative = cytotoxicity, hits mostly cytotoxic. HepG2 CAGA-GFP viability, ATP luminescence, 18 h. AID 588856. hit rate 0.76% among 410,000; further: potency means the concentration at half of the fitted maximal effect
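CellTiter-Glo luminescence gave cytotoxicity after 18 hours at 37 degrees C. The cells were HepG2 CAGA-GFP in 1% FBS DMEM, stimulated with 500 pg/mL TGF-beta after compound addition. %Activity was normalised to no-cell wells (complete cell-killing) and DMSO (no toxicity), and curves were fitted and classified.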
ATXN2 expr inh = reduces ATXN2 reporter expression in HEK-293 cells; hit rate 0.72% among 360,000; Potency, µM (series often up to 57 µM), without a hit: at the highest dose activity change, negative = inhibition, hits mostly inhibitors; AID 1745845; HEK-293 ATXN2-luciferase reporter, luminescence, 24 h; further: potency means the concentration at half of the fitted maximal effect; on the % scale 0 is the no-effect control and ±100 the full control effect; nearly all actives have a fitted effect of over 55% in size
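ATXN2-luciferase reporter cells (luciferase flanked by upstream and downstream ATXN2 gene portions) were treated 24 h at 37 °C with compounds at up to 57 uM. SteadyGlo luminescence gave expression; GF-AFC fluorescence gave viability.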
ATXN viability = cell viability loss in ATXN counter-screen | S2 cells (HEK-293 line with an ATXN2-luciferase reporter) viability, CellTiter-Fluor protease fluorescence, 24 h | Potency, µM (highest dose often 56.7 µM), actives largely listed as cytotoxic | hit rate 0.49% among 400,000 | AID 651635; further: potency means the concentration at half of the fitted maximal effect; nearly all actives have a fitted effect of over 40% in size
SK-N-SH 3D tox = SK-N-SH 3D spheroid viability loss | SK-N-SH 3D spheroid viability, PI/Hoechst imaging, 72 h | shares compounds with ATXN2 expr inh | hit rate 70% among 65 | Potency, µM (highest dose often 30.7 µM), usual class: inhibitors | AID 1347135
SJGBM2 3D viab = lowers viability of SJ-GBM2 3D spheroids; shares compounds with ATXN2 expr inh; SJ-GBM2 3D spheroid viability, PI/Hoechst imaging, 72 h; Potency, µM (titrated, usually from 30.7 µM), most hits filed as inhibitors; hit rate 80% among 65
Daoy spheroid = kills Daoy spheroids in orthogonal 3D test | shares compounds with ATXN2 expr inh | Daoy 3D spheroid viability, PI/Hoechst imaging, 72 h | Potency, µM (top dose mostly 30.7 µM), hits mostly inhibitors | hit rate 50% among 65 | AID 1347137
TC32 3D casp = activates caspase in TC32 3D spheroids; hit rate 30% among 65; Potency, µM (highest dose often 30.7 µM), hits mostly inhibitors; AID 1347138; shares compounds with ATXN2 expr inh; TC32 3D spheroids, caspase-3/7 fluorescence imaging, 24 h
TC32 3D tox = kills TC32 spheroids in orthogonal 3D test; TC32 3D spheroid viability, PI/Hoechst imaging, 72 h; AID 1347139; hit rate 60% among 65; Potency, µM (series often up to 30.7 µM), hits mostly inhibitors; shares compounds with ATXN2 expr inh
MG63 spheroid = reduced viability of MG-63 (6-TG R) 3D spheroids, orthogonal test. Potency, µM (doses to about 30.7 µM), actives largely listed as inhibitors. MG-63 (6-TG R) 3D spheroid viability, PI/Hoechst imaging, 72 h. shares compounds with ATXN2 expr inh. hit rate 50% among 65
RD 3D tox = kills RD rhabdomyosarcoma spheroids in orthogonal 3D test; AID 1347141; shares compounds with ATXN2 expr inh; hit rate 50% among 65; RD rhabdomyosarcoma 3D spheroid viability, PI/Hoechst imaging, 72 h; Potency, µM (series often up to 30.7 µM), usual class: inhibitors
Numbers without * were called inactive; i = inactive; ? = inconclusive; · = no result shown. Only some compounds are listed: those with a hit (about 3.9% of all), similar ones and a draw of the others. The call rests on the fitted dose curve; in most records, active means well fitted curve in the direction sought with a large enough effect; inconclusive means small, poorly fitted or top-dose-only effect, or another doubt; inactive means no such curve, though single readings can be large; an effect the other way counts as inactive or inconclusive.

SMILES	TGFb inhibitor	HepG2 viability	ATXN2 expr inh	ATXN viability	SK-N-SH 3D tox	SJGBM2 3D viab	Daoy spheroid	TC32 3D casp	TC32 3D tox	MG63 spheroid	RD 3D tox
Nc1ccn([C@@H]2O[C@H](CO)[C@H](O)C2(F)F)c(=O)n1	·	·	0.22µM*	·	?	0.14µM*	?	i	0.32µM*	0.57µM*	?
CCn1c(CN2CCOCC2)nc2cc(NC(=O)c3cc(OC)c(OC)c(OC)c3)ccc21	-14%	-15%	8%	i	·	·	·	·	·	·	·
Cc1nc(C)c(-c2ccc(SCC(=O)Nc3ccc(Br)cc3)nn2)s1	0%	-28%	·	·	·	·	·	·	·	·	·
CC(C)(O)Cn1c(NC(=O)c2ccc(-c3cn[nH]c3)s2)nc2cc(CN3CCOCC3)ccc21	·	·	6.1µM*	·	0.23µM*	0.23µM*	0.64µM*	1.3µM*	1µM*	1.4µM*	0.32µM*
COc1ccc(C2=C(C(C)=O)Sc3nnc(-c4ccc(Cl)cc4)n3N2C(C)=O)cc1OC	2%	0%	·	·	·	·	·	·	·	·	·
CCCCc1nc2cc(C=CC(=O)NO)ccc2n1CCN(CC)CC	·	·	113%	·	0.51µM*	0.91µM*	1.6µM*	?	1.4µM*	6.4µM*	1.6µM*
